Shown are actives, neighbours in structure and some others; about 1.3% of the full set was active somewhere.
CCHFV vOTU inh = CCHFV vOTU protease inhibitors, primary screen, biochemical, Pep-AMC substrate, fluorescence; AID 651958, 2012; inhibition, % at 11.5 µM; actives 0.55% (n = 370,000); in the data active = inhibition above about 30%; note: 0% = vehicle wells with enzyme and 100% = no enzyme wells
DUSP3 inh = VHR1 phosphatase inhibitors, primary screen, biochemical, absorbance, uHTS. Dual specificity protein phosphatase 3 (Homo sapiens), P51452. recombinant VHR phosphatase, pNPP absorbance. inhibition, % at 13.3 µM. actives 0.52% (n = 290,000); in the data active = inhibition above about 50%
Target sequence (P51452 whole entry, looked up): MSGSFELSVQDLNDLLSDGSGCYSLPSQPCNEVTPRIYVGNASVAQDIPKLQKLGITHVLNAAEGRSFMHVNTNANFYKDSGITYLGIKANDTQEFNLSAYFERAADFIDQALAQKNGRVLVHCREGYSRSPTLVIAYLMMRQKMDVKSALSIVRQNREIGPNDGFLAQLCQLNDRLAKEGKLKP
Mtb hypoxia rep = PubChem AID 1159583 | M. tuberculosis hypoxia-regulated fluorescent reporter, fluorescence | fluorescence inhibition, % (concentration not given with the values) | actives 0.1% (n = 300,000); in the data active = fluorescence inhibition mostly above about 23%, no sharp cut-off; inactive = mostly below about 17%
3CLpro inhibitor = SARS-CoV 3CLpro protease inhibitors, primary screen, biochemical, quenched FRET. Replicase polyprotein 1ab (Severe acute respiratory syndrome coronavirus), P0C6X7. recombinant SARS-CoV 3CLpro, quenched FRET peptide cleavage. inhibition, % at 6 µM. actives 0.14% (n = 290,000). AID 1706, 2009; in the data active = inhibition above about 12%
PriA SSB inh = inhibitors of Klebsiella pneumoniae PriA binding to SSB C-terminal tail, primary screen, biochemical, AlphaScreen | inhibition, % at 33 µM | actives 0.6% (n = 430,000) | AID 1272365, 2023 | PriA–SSB C-terminal tail interaction (Klebsiella pneumoniae) | AlphaScreen SSBct-PriA binding, biotinylated peptide; in the data active = inhibition mostly above about 37%, no sharp cut-off; inactive = mostly below about 20%;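 note: plate controls were negative control peptide for no effect and reference peptide for full effect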
* marks the source's active call; other numbers are inactive results; . = no result given; + = active, no number; ! = not confirmed by another sample.

SMILES	CCHFV vOTU inh	DUSP3 inh	Mtb hypoxia rep	3CLpro inhibitor	PriA SSB inh
O=C(Cc1cccc2ccccc12)NCCCS(=O)(=O)N1CCc2ccccc2C1	.	.	.	.	-1.0
O=C(NCC1CCN(c2cnccn2)CC1)Nc1cccc(C(F)(F)F)c1	.	.	.	.	6.0
Cc1cc(N)c2cc(Br)ccc2n1	.	.	.	.	-14.0
CCCN1CCCc2cc(CCNS(=O)(=O)c3ccccc3Br)ccc21	.	.	.	.	+!
O=C(CF)NC(Nc1cccc2cccnc12)C(Cl)(Cl)Cl (stereo not given)	4.6	6.5	.	-8.4	73.4*
Cc1ccccc1NC(=O)CCc1c(C)nn(-c2ccc(N3CCOCC3)nn2)c1C	-10.1	-11.6	-3.8	-5.2	-7.4
COc1ccccc1NC(=O)C1=C(C)Nc2nc(-c3cccs3)nn2C1c1ccccc1[N+](=O)[O-] (stereo not given)	.	.	.	.	35.0*
CC(=O)Nc1ccc(SCCCC(=O)N2CCC(Cc3ccccc3)CC2)nn1	.	.	.	.	-16.0
COc1ccc(C(=O)NNS(=O)(=O)c2ccc(OC)cc2)cc1	-5.6	58.2*	0.7	2.7	-11.7
O=C(Nc1ccccc1F)c1cc(C2CCN(C(=O)Cn3ncccc3=O)CC2)[nH]n1	.	.	.	.	0.0
Oc1c(Cl)cc(Cl)cc1C=Nc1nccs1	.	.	2.5	.	55.7*
Cc1ccc(S(=O)(=O)N2CCC(c3nc(-c4ccc(F)cc4)no3)CC2)cc1	.	.	.	.	3.0
COc1ccc(CCNC(=O)c2cc(-c3ccncc3)nc3c(Cl)cccc23)cc1OC	21.7	52.9*	-4.2	-0.5	8.9
CCOc1ccc(NC(=O)CCc2csc(NC(=O)c3ccc[nH]c3=O)n2)cc1	.	.	.	.	-11.0
COCCn1c(SCC(=O)Nc2nccs2)nc2c(c1=O)S[C@@H](C)C2	.	.	.	.	-22.0
O=C1C(Nc2ccc(O)cc2)=C/C(=N/S(=O)(=O)c2cccs2)c2ccccc21	108.0*	30.1	.	7.2	.
O=C(Nc1nc2cc3c(cc2s1)OCO3)c1nc2ccccc2s1	.	.	.	.	3.0
CN(C)c1ccc(-c2nc3ccccc3n2CCOc2ccccc2)cc1	.	.	.	.	29.0*
Cc1cccc(Nc2nc(N)c([N+](=O)[O-])c(N3CC(C)CC(C)C3)n2)c1 (stereo not given)	13.3	2.6	3.8	3.4	50.1*
COCC(=O)N1CCN(c2ccc([N+](=O)[O-])cc2)CC1	9.3	6.2	.	5.3	-8.2
O=C1NC(=S)NC(=O)C1=CN1CCc2ccccc21	.	.	.	.	6.0
CSc1ccc([C@@H](O)CNC(=O)CN2C(=O)CCC2=O)cc1	.	.	.	.	1.0
Cc1ccc(O)c(N=Nc2ccc(S(=O)(=O)N3CCOCC3)cc2)c1	-1.2	13.9	3.5	2.6	39.0*
CSc1nsc2nc(=O)c(C=C3C(C)=Nc4ccc(C)cc43)c(N)n12	.	.	.	.	11.5
Cc1ccc(NC2CCCN(C(=O)CN3C(=O)CSC3=O)C2)cc1C (stereo not given)	19.8	53.3*	-6.4	2.4	1.7
SMILES	CCHFV vOTU inh	DUSP3 inh	Mtb hypoxia rep	3CLpro inhibitor	PriA SSB inh
CCN1C(=O)C2C(C1=O)C(c1cccc(OC)c1)N1C(=O)c3ccccc3NC(=O)C21 (stereo not given)	.	.	2.7	.	.
Cc1c(C)c2ccc(OCC(=O)NC(Cc3c[nH]c4ccc(O)cc34)C(=O)O)c(C)c2oc1=O (stereo not given)	5.8	12.5	.	2.7	1.5
COC(=O)Nc1nc(CC(=O)O)cs1	.	.	.	.	16.0
Oc1ccc(Cn2ccnc2)c2cccnc12	-12.5	14.7	5.5	1.6	98.9*
Cc1ccsc1C(=O)Nc1nnc(-c2ccco2)o1	2.8	16.8	-6.3	3.4	50.1*
Cc1cc2cc(CNC(=O)Nc3ccccc3)ccc2[nH]1	5.9	16.0	-14.1	-0.6	44.0*!
O=C1CC(N2CCN(C/C=C/c3ccccc3)CC2)C(=O)N1CCc1ccccc1 (stereo not given)	3.1	21.1	1.9	1.8	-8.4
CCc1cc(C(=O)N2CCCC(C(=O)c3cccc(OC(C)C)c3)C2)n(C)n1 (stereo not given)	13.2	-18.9	7.7	-0.2	-12.6
COc1ccc(/C=N/NC(=O)c2nn(-c3ccc(C)c(C)c3)c(=O)c3ccccc23)cc1	4.7	23.5	.	-4.7	.
CCOC(=O)C1CCCN(C(=O)c2ccc(N3C(=O)C4CCCCC4C3=O)cc2)C1 (stereo not given)	.	.	.	.	-20.0
CC=CC=CC(=O)Nc1cccc(C2=NOC3(C2)CC(C(N)=O)N(C(=O)c2cc([N+](=O)[O-])cc([N+](=O)[O-])c2)C3)c1 (stereo not given)	.	.	57.4*	.	.
Nc1ccc2c(c1)C/C(=C/c1ccco1)C2=O	10.7	71.8*	3.3	-1.4	-19.3
Cc1ccc(-c2nc(-c3ccccc3)no2)c(Cl)c1	7.0	8.7	1.9	-2.2	104.2*
O=S(=O)(/N=C/c1c(O)ccc2ccccc12)c1ccccc1	-16.6	53.9*	.	-1.3	.
C/C(=N/NC(=O)c1nnn(-c2nonc2N)c1COc1ccccc1)c1ccccc1Cl	21.2	57.0*	.	2.1	.
CC(C)c1nnc(C2CCN(C(=O)c3ccc4nsnc4c3)CC2)o1	.	.	.	.	-5.0
N#Cc1ccc(NCCc2ccccn2)c([N+](=O)[O-])c1	-10.9	31.3	4.6	4.9	3.2
O=C(NCCC(O)c1ccc2c(c1)OCO2)c1ccc(Cl)s1 (stereo not given)	.	.	.	.	37.0*
Cc1cccn2cc(-c3ccccc3NC(=O)CCS(=O)(=O)c3ccccc3)nc12	.	.	.	.	-10.0
Cc1ccsc1/C=C1/SC(N2CCOCC2)=NC1=O	.	21.3	48.3*	1.5	.
CCCN1CCCc2cc(CCNC(=O)C(=O)NCc3ccccc3Cl)ccc21	.	.	.	.	-19.0
CC(C)c1nnc(NC(=O)c2cncc(Br)c2)s1	.	.	.	.	4.0
CC(=NNC(=O)c1cc(Cl)ccc1O)c1ccc(Br)s1	.	.	.	.	-10.3
COc1cccc2c1-c1c(O)cccc1C2=O	-0.1	13.9	8.8	-3.9	-24.1
O=S(=O)(C1CC1)N1CCCC[C@H](c2ccc(F)cc2)C1	.	.	.	.	-16.0
SMILES	CCHFV vOTU inh	DUSP3 inh	Mtb hypoxia rep	3CLpro inhibitor	PriA SSB inh
CCOC(=O)N1CCN(Cc2c(F)cccc2Cl)CC1	-4.8	50.8*	6.3	-5.2	-16.5
CC1CCc2oc3c(cc(NS(=O)(=O)c4ccc(Br)cc4)c4ccccc43)c2C1 (stereo not given)	.	.	.	.	37.0*
O=C(NCc1ccccc1)C(=O)NCC1OCCN1S(=O)(=O)c1ccc2c(c1)OCCO2 (stereo not given)	5.5	3.9	1.9	-0.2	-2.7
CCCCC(Sc1ccc2nnc(-c3ccccn3)n2n1)C(=O)O (stereo not given)	.	.	.	.	94.0*
O=C(NC1CCCCC1)C(c1ccccc1F)n1c(=O)c(-c2ccco2)nc2ccccc21 (stereo not given)	12.3	.	.	.	.
O=C(Nc1ccccc1F)c1cc(C2CCN(C(=O)Cc3noc4ccccc34)CC2)[nH]n1	.	.	.	.	62.0*
CCOC(=O)c1cnn2ccc(NC(=O)C(C)(C)Oc3ccc(Cl)cc3)cc12	.	.	.	.	-22.0
O=C(NCc1nnc(SCC(=O)N2CCc3ccccc32)n1-c1ccc(Br)cc1)c1ccco1	.	.	.	.	-1.0
CCSc1nnc(NC(=O)CN2C(=O)C3CC=CCC3C2=O)s1 (stereo not given)	14.4	9.3	-5.3	0.4	-6.0
Cc1cccc(NC(=O)N2CCN(c3ccc4nnc(-c5ccco5)n4n3)CC2)c1C	.	.	.	.	0.0
CCC(C)Nc1nc2c(c(=O)n(C)c(=O)n2C)n1Cc1ccc(Cl)cc1 (stereo not given)	6.5	22.0	-3.5	.	104.2*
COC(=O)c1ccc(NC(=O)CSc2ccc(-c3ccccn3)nn2)cc1	-6.0	0.3	8.9	3.0	37.0*!
O=C(N/N=C/c1cccc([N+](=O)[O-])c1)c1cccc2cc[nH]c12	-5.0	52.1*	.	2.6	.
CCCCCCc1ccc(O)c2ncccc12	.	.	.	.	60.0
c1ccc(C(c2c[nH]c3ccccc23)c2c[nH]c3ccccc23)nc1	11.7	13.3	.	0.9	31.8
O=C(NCc1ccc(Cl)cc1)C(=O)N/N=C/c1ccc(Br)cc1	12.6	52.3*	.	7.7	.

Assay outcomes: PubChem BioAssay, several laboratories
